# Compounds with a hit are over-represented: about 10% of the library has one in this group of screens.
# hNpr1 antagonist: antagonists of human natriuretic peptide receptor Npr1 | P16066 | HEK293 hNpr1 GloSensor cGMP, ANP-stimulated luminescence | Potency, µM (doses to about 46.3 µM), most hits filed as inhibitors | hit rate 1.6% among 76,000 | AID 1347048; calls by dose curve; note: nearly all actives have a fitted effect of over 60% in size
#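 HEK293 cells stably expressing human Npr1 and cGMP GloSensor pGS-40F, loaded 2 h with 2% GloSensor reagent, given compound 30 min at room temperature. Luminescence read before and 20 min after 0.1 nM hNppA.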
# 3T3 cytotox: NIH 3T3 cell cytotoxicity | AID 1345082 | Potency, µM (titrated, usually from 96.7 µM), hits mostly inhibitors | hit rate 4.3% among 94,000 | NIH 3T3 viability, CellTiter-Glo ATP luminescence, 48-72 h; note: nearly all actives have a fitted effect of over 55% in size
#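 Viability of NIH 3T3 cells after 48 or 72 hr compound treatment at 37 °C was assessed by CellTiter-Glo, with luminescence imaged following a 10 min room-temperature step.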
# HEK293 tox: kills HEK 293 cells; HEK 293 viability, ATP luminescence (CellTiter-Glo), 48-72 h; Potency, µM (top dose mostly 115 µM), hits mostly inhibitors; hit rate 6.6% among 94,000; note: nearly all actives have a fitted effect of over 60% in size
#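 Cells seeded first (HEK 293, 250 cells/well), then compound added by pintool. Incubation ran 48 or 72 hr at 37 degree Celsius. CellTiter-Glo was added and luminescence imaged after 10 min at room temperature.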
# GPT2 inhibitor: inhibitors of human GPT2 alanine aminotransferase. Q8TD30. AID 1671188. Potency, µM (series often up to 57.7 µM), usual class: inhibitors. Recombinant GPT2, coupled pyruvate oxidase/HRP Amplex Red fluorescence. hit rate 0.25% among 100,000; note: nearly all actives have a fitted effect of over 60% in size
#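 GPT2 10ng/uL, a-KG 250uM, L-Ala 2mM, HEPES pH7.5 + 0.0001% Tween; 30 min RT. Then Amplex mix (PO/HRP/ThPP), 30 min RT dark, fluorescence. AOA 50uM used as positive control.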
# FLuc inh: inhibitors of firefly (Photinus pyralis) luciferase. purified P. pyralis luciferase, luminescence, biochemical. Potency, µM (series often up to 115 µM), hits mostly inhibitors. hit rate 2.5% among 76,000; note: nearly all actives have a fitted effect of over 65% in size
#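 Luminescence read by CCD imager after adding enzyme (10nM final) to wells holding compound, titrated in qHTS. Substrates 10uM each D-luciferin and ATP; buffer 50mM Tris acetate pH 7.5, 10mM Mg acetate, Tween-20, BSA.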
# A number is an active result; n = inactive; u = inconclusive; x = no result shown; ! = repeats disagree. Unless noted, calls come from the whole dose curve; as a rule, active = well fitted curve in the direction sought with a large enough effect; inconclusive = small, poorly fitted or top-dose-only effect, or another doubt; inactive = no such curve, though single readings can be large; an effect the other way counts as inactive or inconclusive.
SMILES,hNpr1 antagonist,3T3 cytotox,HEK293 tox,GPT2 inhibitor,FLuc inh
CCc1nc2c(c(-c3ccc(OC)cc3)n1)CN([S+](=O)([O-])c1cccs1)CC2,x,11µM,n,n,x
CN(C)C(=O)NC1CCN(Cc2ccc(-c3ccsc3)cc2)C1 (stereo not given),x,n,u,n,x
O=c1c2c(n(Cc3cccnc3)n1CCc1ccccc1)CN(CC1CCOC1)CC2 (stereo not given),n,44.7µM,n,n,n
COc1ccc(C(=O)NCC23CCCC=C2NC(=O)CC3)cc1OC (stereo not given),x,n,n,n,x
Cc1noc(C)c1-c1cnc(Nc2ccc(F)c(Cl)c2)c2c1CCO2,u,u,71µM,n,14µM
O=C(Cc1c[nH]c2ncc(-c3ccc4c(c3)OCO4)cc12)N1CCOCC1,u,25µM,u,n,u
CCCCOc1ccc(C(=O)N2CCC[C@H]2c2nc(-c3ccc(C)cc3)no2)cc1,n,35µM,22µM,u,n
CCCCNC(=O)C1CCN(C(=O)c2nnn3c2COC(c2ccc(OC)cc2)C3)CC1 (stereo not given),n,n,n,n,n
Cc1cccc(CNC(=O)C2CCN(C(=O)c3ncn4c3COC(c3ccc(F)cc3)C4)CC2)c1 (stereo not given),n,n,n,n,44.7µM
COc1ccc(C(=O)N2C[C@@H]3C[C@H](C2)c2ccc(NC(=O)Nc4cccc(C#N)c4)c(=O)n2C3)cc1,n,u,u,n,25µM
O=C(c1nccc2ccccc12)N1CCC2(CC1)CC(Cc1nc(C3CC3)no1)CCO2 (stereo not given),n,u,u,n,n
CCNC(=O)c1coc(COc2ccc3c(c2)C(c2cccc(F)c2)N(C(=O)C(C)C)CC3)n1 (stereo not given),n,u,40µM,n,n
Cc1cccc(NC(=O)CC2CCCN(c3cnn(CC4CC4)c(=O)c3)C2)c1 (stereo not given),n,25.1µM,u,n,n
Cc1nn(C)c2c1C(c1ccc(C(F)(F)F)cc1)C(C#N)=C(N)O2 (stereo not given),x,x,x,15µM!,x
O=C1Nc2ccc(-c3ccc(Cl)cc3)cc2C(=O)N2CCN(C(=O)c3cccnc3)C[C@H]12,n,u,45µM,n,n
CC1=C[C@@H](CN(C)C)[C@H](C(C)C)C[C@H]1Cc1nc2ncc(Cl)cc2[nH]1,n,71µM,79µM,n,n
CN(C)C[C@@H]1CN(c2ncccn2)C[C@H]1NC(=O)Cc1ccsc1,n,n,n,n,n
O=C(NCc1csc(Cc2ccccc2)n1)C1NCCc2[nH]cnc21 (stereo not given),n,n,u,n,n
Cc1ccc(S(=O)(=O)N2CC(C(=O)NC3CCCCC3)C3(CCOCC3)C2)cc1 (stereo not given),n,n,n,n,n
O=C(NCCN[S+](=O)([O-])c1ccccc1)c1cccc(-c2ccc(C(F)(F)F)cc2)c1,x,22µM,10µM,n,x
Cc1ccc(-c2cccc(CN3CCCC(NC(=O)C4CC4)C3)c2)cc1Cl (stereo not given),x,u,35µM,n,x
Cc1cccc(CN2CCCC(c3nc(CCOCC4CC4)no3)C2)c1 (stereo not given),n,u,u,n,n
O=C(Nc1ccccc1)O[C@@H]1CO[C@H]2[C@@H]1OC[C@@H]2NC(=S)Nc1ccccc1,n,n,n,n,n
COc1ccc(F)cc1-c1cccc(C(=O)NCCNC(=O)c2ccc(Cl)nc2)c1,x,u,40µM,n,x
COc1ccc(-c2[nH]nc3ncc(C(=O)N4CC(O)C4)nc23)c(C)c1,n,7.9µM,u,n,n
SMILES,hNpr1 antagonist,3T3 cytotox,HEK293 tox,GPT2 inhibitor,FLuc inh
Cc1nn(-c2ccc(C(F)(F)F)cc2)c(C)c1[C@@H]1C=C[C@@H](NC(=O)Nc2ccccc2)C1,u,32µM,50µM,n,13µM
O=C(NCCN1CCOCC1)c1ccc(N2CC3CC(C2)[C@H]2CCCC(=O)N2C3)nc1 (stereo not given in full),n,n,n,n,n
C=CCn1cc2c3c(cccc31)[C@H](CC(C)C)N[C@H](C(=O)NCc1ccccn1)C2,n,u,50µM,n,n
CN(Cc1ccccc1)C(=O)CN1C(=O)COc2ccc(C(=O)COc3ccc(F)cc3)cc21,n,u,20µM,n,n
CC(C)C(=O)N1CCc2c(n(Cc3ccccc3)n(-c3ccccc3)c2=O)C1,n,22µM,n,n,n
Cc1ccc(-c2cc3c(ccn3CC3CCN([S+](C)(=O)[O-])CC3)c(N3CCOCC3)n2)cn1,n,u,n,n,n
COCCn1ncc(N2CCCC(CC(=O)Nc3cccc(Cl)c3)C2)cc1=O (stereo not given),n,n,n,n,n
O=C([C@@H]1C[C@H](F)CN1C(=O)NCc1ccco1)N1CCCCC1,n,n,n,n,n
O=C(NCCC1=CCCCC1)C1CCN(C(=O)c2ncn3c2COC(c2ccc(Cl)cc2)C3)CC1 (stereo not given),n,n,u,n,u

# Screening results (PubChem BioAssay)
